This note sets out measurements from PubChem BioAssay (Tox21).

“And” between values parts separate entries of the source, which are not always exact repeats. Equal values may be shown once. Results filed as inconclusive are left out. Where a call stands in place of a potency, no number is given. The source holds several records for some structures; these can differ, active in one and inactive in another. The source made the active and inactive calls. Calls come from the whole dose curve; as a rule, active = well fitted cell-killing curve with a large enough effect in the repeat runs; inconclusive = weak or mixed curves, or effect the other way; inactive = flat fitted curve, though single readings scatter.
Potency is the fitted concentration of half-maximal effect.

The nature of the experiment: qHTS assay to identify small molecule that activate the aryl hydrocarbon receptor (AhR) signaling pathway - cell viability counter screen (AID 743086). Note: nearly all actives have a fitted effect of over 45% in size. Particulars: HepG2-AhR-luc viability, CellTiter-Fluor, 24 h; series mostly up to 70.3 µM. In outline:
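HepG2-AhR-luc (HG2L7.5c1) cells, 4000/well, were preincubated 5 h at 37C, exposed to compound in qHTS format for 24 hr at 37C, then given CellTiter-Fluor for 30 min; viability was read as fluorescence in the reporter wells.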
(In qHTS, concentration-response curves come from the screen itself.)
For `CC1(C)C[C@@H]1C(=O)N/C(=C\CCCCSC[C@H](N)C(=O)O)C(=O)O`, the Potency result was “inactive”.
Under `Cc1cc(-c2ccc(N=Nc3ccc4c(S(=O)(=O)O)cc(S(=O)(=O)O)c(N)c4c3O)c(C)c2)ccc1N=Nc1ccc2c(S(=O)(=O)O)cc(S(=O)(=O)O)c(N)c2c1O` stands “inactive and 29.8 µM (active)”.
Under `Clc1nc(C(Cl)(Cl)Cl)c(Cl)c(Cl)c1Cl` stands “inactive”; under `O=C1c2ccccc2C(=O)C1c1ccc(F)cc1`, “inactive”; under `CC(=O)OCC(=O)[C@@]1(O)CC[C@H]2[C@@H]3C[C@H](C)C4=CC(=O)C=C[C@]4(C)[C@H]3[C@@H](O)C[C@@]21C`, “inactive”.
Under `CC(C)c1ccc2sc3ccccc3c(=O)c2c1` stands “inactive”; under `CC(=O)Oc1cc(C(F)(F)F)ccc1C(=O)O`, “inactive”; under `N[C@H](C(=O)O)[C@@H]1CC(Cl)=NO1`, “inactive”.
Take `CC1CCCCN1CCCOC(=O)c1ccccc1` (stereo not given): the Potency entry was “inactive”.
As for `O=C1CCC(c2ccc(-n3ccnc3)cc2)=NN1`, the Potency result was “inactive”.
With `COc1cc(/C=C/C(=O)CC(=O)/C=C/c2ccc(O)c(OC)c2)ccc1O` the entry was “inactive and 27.5 µM (active)”; with `CSCC[C@H](NC(=O)[C@H](Cc1ccc(OS(=O)(=O)O)cc1)NC(=O)[C@@H](N)CC(=O)O)C(=O)NCC(=O)N[C@@H](Cc1c[nH]c2ccccc12)C(=O)N[C@@H](CCSC)C(=O)N[C@@H](CC(=O)O)C(=O)N[C@@H](Cc1ccccc1)C(N)=O`, “inactive”; with `O=C1OC(=O)c2cc(-c3ccc4c(c3)C(=O)OC4=O)ccc21`, “inactive”.
Under `CCOc1ccc([N+](=O)[O-])cc1` stands “inactive”.
With `C=N[C@@H](C(=O)N[C@@H]1C(=O)N2[C@@H]1SC(C)(C)[C@@H]2C(=O)O)c1ccccc1` the entry was “inactive”; with `CN(C)CCc1c[nH]c2ccc(Cn3cncn3)cc12`, “inactive”.
Regarding `FC(F)(F)COCC(F)(F)F`, the Potency result is “inactive”.
On to `N[C@@H](Cc1ccc(O)c(O)c1)C(=O)O`, for which the Potency result was “inactive”.
With `C[C@@H]1C[C@H]2[C@@H]3C[C@H](F)C4=CC(=O)C=C[C@]4(C)[C@@]3(Cl)[C@@H](O)C[C@]2(C)[C@H]1C(=O)COC(=O)C(C)(C)C` the entry was “inactive”.
As for `NC(N)=NCCCCN=C(N)N`, the Potency result was “inactive”.
With `NC(=O)CC[C@@H]1NC(=O)[C@H](Cc2ccccc2)NC(=O)[C@H](Cc2ccc(O)cc2)NC(=O)[C@@H](N)CSSC[C@@H](C(=O)N2CCC[C@H]2C(=O)N[C@@H](CCCN=C(N)N)C(=O)NCC(N)=O)NC(=O)[C@H](CC(N)=O)NC1=O` the entry was “inactive”; with `Cc1c(N)nc([C@H](CC(N)=O)NC[C@H](N)C(N)=O)nc1C(=O)N[C@H](C(=O)N[C@H](C)[C@@H](O)[C@H](C)C(=O)N[C@H](C(=O)NCCc1nc(-c2nc(C(=O)NCCCCN=C(N)N)cs2)cs1)[C@@H](C)O)[C@@H](O[C@@H]1O[C@@H](CO)[C@@H](O)[C@H](O)[C@@H]1O[C@H]1O[C@H](CO)[C@@H](O)[C@H](OC(N)=O)[C@@H]1O)c1cnc[nH]1`, “inactive”; with `CC[C@@H](C(=O)[C@@H](C)[C@@H](O)[C@H](C)CCc1ccc(C)c(O)c1C(=O)O)[C@H]1O[C@](CC)([C@H]2CC[C@](O)(CC)[C@H](C)O2)C[C@@H]1C`, 29.8 µM (active).
Under `CCC(NC(C)C)C(O)c1ccc(O)c(O)c1` (stereo not given) stands “inactive”.
With `CCCCCCOC(=O)c1cccnc1` the entry was “inactive”.
`CC(C)C[C@H](NC(=O)[C@@H](COC(C)(C)C)NC(=O)[C@H](Cc1ccc(O)cc1)NC(=O)[C@H](CO)NC(=O)[C@H](Cc1c[nH]c2ccccc12)NC(=O)[C@H](Cc1cnc[nH]1)NC(=O)[C@@H]1CCC(=O)N1)C(=O)N[C@@H](CCCN=C(N)N)C(=O)N1CCC[C@H]1C(=O)NNC(N)=O`: the Potency result is “inactive”.
With `CC(=O)OCC1=C(C(=O)O)N2C(=O)[C@@H](NC(=O)Cc3ccccc3)[C@H]2SC1`, the Potency entry was “inactive”.
Under `NS(=O)(=O)c1cc(Cl)c(Cl)c(S(N)(=O)=O)c1` stands “inactive”; under `O=c1[nH]c(=O)n([C@H]2C[C@H](O)[C@@H](CO)O2)cc1/C=C/Br`, “inactive”.
As to `C[C@H]1O[C@@H](O[C@H]2CC[C@@]3(C)[C@H](CC[C@@H]4[C@@H]3C[C@@H](O)[C@]3(C)[C@@H](C5=CC(=O)OC5)CC[C@]43O)C2)C[C@H](O)[C@@H]1O[C@H]1C[C@H](O)[C@H](O[C@H]2C[C@H](O)[C@H](O[C@@H]3O[C@H](CO)[C@@H](O)[C@H](O)[C@H]3O)[C@@H](C)O2)[C@@H](C)O1`, the Potency entry is “inactive”.
